Reference: PubChem BioAssay
Inconclusive results are not listed. For some assays here: Results with a measured potency or affinity are listed apart. The source made the active and inactive calls.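 The calls were made as follows, unless noted: active = luciferase signal above three times the same-plate solvent-only control wells; inactive = the rest.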

Experiments:
[1] = target: Mitogen-activated protein kinase 7 (Homo sapiens) (UniProt Q13164); experiment: ERK5 transactivation activators in reporter cells, primary screen, cell-based, HTS (AID 1508626); conditions: HeLa Gal4-ERK5 transactivation, 18 h, at 5 µM, stronger effect = higher value;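 also: luciferase driven by Gal4-ERK5 fusion binding five Gal4 sites before minimal TATA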
Sequence of Mitogen-activated protein kinase 7 (Homo sapiens) (Q13164 whole entry, looked up, the tested form may be a part): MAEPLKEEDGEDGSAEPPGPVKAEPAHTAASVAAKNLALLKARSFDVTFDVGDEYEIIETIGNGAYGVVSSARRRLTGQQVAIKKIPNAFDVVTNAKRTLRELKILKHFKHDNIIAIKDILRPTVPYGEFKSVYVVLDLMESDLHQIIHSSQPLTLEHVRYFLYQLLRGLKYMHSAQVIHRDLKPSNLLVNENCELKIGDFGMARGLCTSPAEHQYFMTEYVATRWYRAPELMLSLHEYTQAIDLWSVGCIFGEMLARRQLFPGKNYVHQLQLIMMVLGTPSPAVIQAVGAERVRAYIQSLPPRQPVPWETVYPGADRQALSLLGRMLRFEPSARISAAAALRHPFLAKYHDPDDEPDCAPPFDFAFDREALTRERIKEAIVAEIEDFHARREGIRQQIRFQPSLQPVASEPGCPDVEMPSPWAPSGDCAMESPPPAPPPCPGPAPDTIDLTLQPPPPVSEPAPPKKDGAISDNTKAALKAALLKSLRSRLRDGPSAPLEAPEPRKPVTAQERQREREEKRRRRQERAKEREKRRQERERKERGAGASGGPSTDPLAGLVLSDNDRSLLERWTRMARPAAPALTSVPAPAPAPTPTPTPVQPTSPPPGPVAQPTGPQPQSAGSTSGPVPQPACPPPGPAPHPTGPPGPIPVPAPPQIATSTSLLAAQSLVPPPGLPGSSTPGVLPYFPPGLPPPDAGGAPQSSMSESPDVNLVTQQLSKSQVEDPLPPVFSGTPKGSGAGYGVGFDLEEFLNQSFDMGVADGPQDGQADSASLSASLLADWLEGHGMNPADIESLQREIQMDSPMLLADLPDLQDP

[2] = mitochondrial permeability transition inhibitors (AID 1580; call rule not given here); conditions: isolated mitochondria, permeability transition inhibition
[3] = polyglutamine-triggered caspase-3 activation inhibitors, cell-based (AID 1583); conditions: polyglutamine-induced caspase-3 activation, cell assay; stronger effect = higher value;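 tested at 10 µM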
[4] = suppressors of polyQ aggregation in yeast, 75Q-TubU reporter (AID 1593); conditions: Yeast 75Q polyglutamine aggregation reporter
[5] = rescue of polyQ-huntingtin neuronal dysfunction in worms, whole organism, C. elegans mechanosensory neurons, N-terminal huntingtin (AID 1599); conditions: touch response, stronger effect = higher value
[6] = inhibitors of mitochondrial cytochrome c release, biochemical, purified mitochondria (AID 1603); conditions: stronger effect = lower value;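 also: mouse liver mitochondria challenged with calcium chloride; signal normalized to the plate average as 100%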
[7] = inhibitors of polyQ protein aggregation (AID 1604); conditions: polyglutamine-induced protein aggregation inhibition assay; stronger effect = higher value; tested at 2.5 µM
[8] = enhancers of glutamate uptake in motor neurons, MN-1 cell line (AID 1612); conditions: MN-1 motor neuron cells, stronger effect = higher value;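 also: tested at 1 µM final; 0% = mean of DMSO vehicle wells on each plate; positive means more glutamate uptake than control and negative means less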
[9] = suppressors of polyglutamine aggregation in yeast, 75Q-TubH (AID 1616); conditions: S. cerevisiae 75Q-TubH polyglutamine aggregation suppression; stronger effect = higher value
[10] = liver-stage malaria parasite growth inhibition, primary screen, cell-based, HepG2, luciferase luminescence, HepG2 viability (AID 624349; in the data active = parasite load remaining mostly below about 12%, no sharp cut-off; inactive = mostly above about 10%;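 also: 100% = mean of DMSO negative control wells on the same plate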); conditions: P. berghei liver stage in HepG2, luciferase luminescence, concentration not given here; parasite load remaining: stronger effect = lower value; viability: measured here: HepG2 viability without parasites
[11] = reducers of polyQ inclusions in PC12 cells, cell-based, NGF-treated PC12, GFPQ80 (AID 1614); conditions: PC12 NGF-treated GFP-polyQ80 inclusion reduction;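 also: lower means fewer inclusions and 0 means no inclusions at all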

CO[C@H]1O[C@H](CO)C(O[C@@H]2OC(C(=O)O)[C@@H](O[C@H]3O[C@H](COS(=O)(=O)O)C(O[C@@H]4OC(C(=O)O)[C@@H](O[C@H]5O[C@H](CO)C(O[C@@H]6OC(C(=O)O)[C@@H](O[C@H]7O[C@H](COS(=O)(=O)O)C(O[C@@H]8OC(C(=O)O)=C[C@H](O)C8OS(=O)(=O)O)[C@H](O)[C@H]7NC(C)=O)[C@H](O)[C@H]6O)[C@H](O)[C@H]5NC(C)=O)[C@H](O)[C@H]4O)[C@H](O)[C@H]3NC(C)=O)[C@H](O)[C@H]2O)[C@H](O)[C@H]1NC(C)=O (stereo not given in full)
luciferase signal [1]: 100 AU (inactive)

COc1ccc(-c2coc3cc(OC(C)=O)cc(OC(C)=O)c3c2=O)cc1
luciferase signal [1]: 80 AU (inactive)

CO/N=C(/C(=O)N[C@@H]1C(=O)N2C(C(=O)OC(C)OC(C)=O)=C(COC(N)=O)CS[C@H]12)c1ccco1 (stereo not given in full)
luciferase signal [1]: 120 AU (inactive)

CC[C@@H](C(=O)C(C)[C@@H](O)[C@H](C)CCc1ccc(C)c(O)c1C(=O)O)C1OC(CC)(C2CC[C@](O)(CC)[C@H](C)O2)C[C@@H]1C (stereo not given in full)
EC50 [2]: 100 nM (active)
inhibition [3]: 75.5%
score [4]: 1
rescue above control [5]: 0
cytochrome c release ratio [6]: 1
inhibition of aggregation [7]: 74%
glutamate uptake change [8]: -67.2%
aggregation suppression score [9]: 0.948
parasite load remaining [10]: -0.43% (inactive)
viability [10]: 84.4%

N[C@@H](C=O)[C@@H](O[C@@H]1O[C@H](C(=O)O)[C@@H](O)[C@H](O)[C@H]1O)[C@@H](O)[C@H](O)CO
luciferase signal [1]: 20 AU (inactive)

CC[C@H](C)[C@H](N)C(=O)N1CCC[C@H]1C(=O)N[C@H](C(=O)O)[C@@H](C)CC
luciferase signal [1]: 120 AU (inactive)

C/C1=C\CC(C)(C)/C=C/CC2(C)OC2CC1 (stereo not given)
luciferase signal [1]: 64 AU (inactive)

CO/N=C1\C[C@]2(C[C@@H]3C[C@@H](C/C=C(\C)C[C@@H](C)/C=C/C=C4\CO[C@@H]5[C@H](O)C(C)=C[C@@H](C(=O)O3)[C@]45O)O2)O[C@H](/C(C)=C/C(C)C)[C@H]1C
luciferase signal [1]: 40 AU (inactive)

C/C=C(/C)C(=O)O[C@H]1[C@H](OC(C)=O)[C@]2(CO)[C@H](O)C[C@]3(C)C(=CC[C@@H]4[C@@]5(C)CC[C@H](O[C@@H]6O[C@H](C(=O)O)[C@@H](O[C@@H]7O[C@H](CO)[C@@H](O)[C@H](O)[C@H]7O)[C@H](O)[C@H]6O[C@@H]6O[C@H](CO)[C@@H](O)[C@H](O)[C@H]6O)[C@](C)(CO)[C@@H]5CC[C@]43C)[C@@H]2CC1(C)C
luciferase signal [1]: 276 AU (inactive)

CCC(=O)OCC(=O)[C@@]1(OC(=O)CC)[C@H](C)CC2C3C(Cl)CC4=CC(=O)C=C[C@]4(C)C3C(O)C[C@@]21C (stereo not given in full)
luciferase signal [1]: 108 AU (inactive)

CC(=O)O[C@H]1CC[C@@]2(C)[C@@H](CC[C@@H]3[C@@H]2CC(=O)[C@]2(C)[C@@H]4[C@H](C[C@@H]32)O[C@]2(CC[C@@H](C)CO2)[C@H]4C)C1
luciferase signal [1]: 56 AU (inactive)

O=c1c(O)c(-c2ccccc2)oc2cccc(O)c12
luciferase signal [1]: 60 AU (inactive)

OC[C@@H](O)C(O)[C@@H](O)CO (stereo not given in full)
luciferase signal [1]: 88 AU (inactive)

CC(=O)C1CCC2C3CC=C4CC(OS(=O)(=O)O)CC[C@]4(C)C3CC[C@]12C (stereo not given in full)
inhibition [3]: -1.98%
score [4]: 0.85
rescue above control [5]: 6.71
cytochrome c release ratio [6]: 1.34
inhibition of aggregation [7]: 37.2%
glutamate uptake change [8]: 48.1%
inclusion score [11]: 2
aggregation suppression score [9]: 0.286

CC(=O)O[C@H]1CC[C@]2(C)C3=C(CC[C@H]2C1(C)C)[C@@]1(C)CC[C@@H]([C@H](C)CCC=C(C)C)[C@]1(C)CC3
luciferase signal [1]: 28 AU (inactive)

CCN(CCCc1ccccc1)CCCc1ccccc1 (tested in a mixture with another compound)
inhibition [3]: 13.3%
score [4]: 1.17
rescue above control [5]: -6.75
cytochrome c release ratio [6]: 0.86
inhibition of aggregation [7]: 31.7%
glutamate uptake change [8]: 20.1%
inclusion score [11]: 2
aggregation suppression score [9]: 1.65

O=c1c2cc(O)c(O)cc2oc2cc(O)c([C@@H]3O[C@H](CO)[C@@H](O)[C@H](O)[C@H]3O)c(O)c12
luciferase signal [1]: 48 AU (inactive)

CC(N)C(O)c1cccc(O)c1 (stereo not given)
inhibition [3]: -31.9%
score [4]: 1.32
rescue above control [5]: 2.5
cytochrome c release ratio [6]: 0.89
inhibition of aggregation [7]: 91.7%
glutamate uptake change [8]: -5.75%
inclusion score [11]: 2
aggregation suppression score [9]: 1.46
parasite load remaining [10]: 141% (inactive)
viability [10]: 88.5%
